Results taken from PubChem BioAssay (EPA / NIEHS).
Values joined by “and” are separate entries in the source; they are usually repeats but may differ in a detail not shown here. Identical values can stand only once. Inconclusive results are not listed. Some compounds were tested as several samples or in several runs, with calls that do not always agree. Active and inactive are the calls of the source. How the source made its calls, unless noted: active means hit-call score of the fitted dose curve at least 0.9, where 1 is the maximum; inactive means score below 0.9.

Columns and labels:
[1] = read-out: Human Leukocyte Antigen - DR isotype (HLADR), HLA-DRA (gene 3122); experiment: BSK_3C_HLADR: BioMAP Diversity Plus: 3C Assay for Human Leukocyte Antigen - DR isotype (HLADR) Biomarker Activity (AID 2283019); conditions: primary human endothelial cells (HUVEC); actives raise or lower the signal
How it was run: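 Endothelial cells from human umbilical vein are treated with test chemical; after 24 h, HLA-DR levels are measured by ELISA. Data are fitted in both directions using DMSO as the baseline.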

[2] = read-out: Interleukin-8 (IL8), CXCL8 (gene 3576); experiment: BSK_3C_IL8: BioMAP Diversity Plus: 3C Assay for Interleukin-8 (IL8) Biomarker Activity (AID 2283020); conditions: primary human endothelial cells (HUVEC); actives raise or lower the signal
How it was run: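 IL-8 was measured by ELISA in HUVEC cultures 24 h after chemical dosing, with gain or loss of signal fitted relative to DMSO. Parallel SRB total-protein staining tracked overt cytotoxicity.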

[3] = read-out: Monokine induced gamma interferon (MIG), CXCL9 (gene 4283); experiment: BSK_3C_MIG: BioMAP Diversity Plus: 3C Assay for Monokine induced gamma interferon (MIG) Biomarker Activity (AID 2283021); conditions: primary human endothelial cells (HUVEC); actives raise or lower the signal;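 on AC50: MIG protein level measured by immunoassay in the treated endothelial cultures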
How it was run: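 ELISA measurement of MIG in human umbilical vein endothelial cells 24 h after treatment. Cytotoxicity tracked by SRB staining in parallel cultures; gain or loss of signal fitted relative to DMSO.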

[4] = biological target: human Vitamin D Receptor (VDR), VDR (gene 7421) (UniProt P11473); experiment: ATG_VDR_TRANS: Attagene TRANS-FACTORIAL HepG2 Assay for human Vitamin D Receptor (VDR) (AID 2283022; active means hit-call score of the fitted dose curve at least 0.9, where 1 is the maximum)
Sequence of human Vitamin D Receptor (VDR), VDR (gene 7421) (P11473 whole entry, looked up, the tested form may be a part): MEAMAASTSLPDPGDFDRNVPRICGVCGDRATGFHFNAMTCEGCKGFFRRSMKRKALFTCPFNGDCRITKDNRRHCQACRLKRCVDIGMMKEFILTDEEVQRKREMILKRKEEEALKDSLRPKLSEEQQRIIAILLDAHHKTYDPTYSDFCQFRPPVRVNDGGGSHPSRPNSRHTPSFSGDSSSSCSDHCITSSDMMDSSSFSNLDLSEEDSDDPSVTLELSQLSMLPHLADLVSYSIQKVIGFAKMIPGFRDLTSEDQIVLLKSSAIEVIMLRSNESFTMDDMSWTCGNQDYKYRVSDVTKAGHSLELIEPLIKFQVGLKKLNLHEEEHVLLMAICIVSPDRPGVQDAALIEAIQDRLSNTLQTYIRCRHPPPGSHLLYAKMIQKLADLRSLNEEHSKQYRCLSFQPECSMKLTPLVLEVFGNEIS
How it was run: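 Fluorescence of labelled reporter cDNA fragments, resolved by capillary electrophoresis, gives mRNA induction after 24 h treatment of HepG2 cells carrying transfected Gal4-fusion reporter units. Activity is fitted in the positive direction with DMSO as baseline.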

[5] = read-out: Matrix Metallopeptidase 1 (MMP1), MMP1 (gene 4312); experiment: BSK_BE3C_MMP1: BioMAP Diversity Plus: BE3C Assay for Matrix Metallopeptidase 1 (MMP1) Biomarker Activity (AID 2283024); conditions: primary human bronchial epithelial cells; actives raise or lower the signal
How it was run: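 ELISA measurement of MMP-1 after 24 h compound exposure of primary human bronchial epithelial cells. Changes in either direction fitted relative to DMSO; parallel SRB staining checked overt cytotoxicity.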

[6] = BSK_3C_Vis: BioMAP Diversity Plus: 3C Assay for Morphology Visualization (AID 2283025); conditions: primary human endothelial cells (HUVEC);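 further: fitted both ways so gain or loss versus DMSO counts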;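 on AC50: light microscopy image of cell morphology used as background control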
How it was run: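 Light-microscopy visualization of HUVEC cultures at 24 h post-treatment, with DMSO as baseline for bidirectional fitting.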

[7] = read-out: Pselectin, SELP (gene 6403); experiment: BSK_4H_Pselectin: BioMAP Diversity Plus: 4H Assay for Pselectin Biomarker Activity (AID 2283026); conditions: primary human endothelial cells (HUVEC); actives raise or lower the signal
How it was run: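 ELISA of surface P-selectin on HUVEC, 24 h after dosing, with parallel SRB staining (0.1% after 10% TCA fixation, 560 nm) for overt cytotoxicity. Activity fitted in both directions relative to DMSO.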

[8] = BSK_4H_SRB: Viability Assessment in the BioMAP Diversity Plus: 4H Assay (AID 2283027); conditions: primary human endothelial cells (HUVEC);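 further: cells exposed to compound for 24 h before staining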;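 on AC50: curves fitted both ways versus DMSO so AC50 may be loss or gain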
How it was run: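 Cytotoxicity read-out in primary human endothelial cells: after 24 h compound exposure, cells were TCA-fixed (10%), stained with 0.1% SRB and absorbance taken at 560 nm. Values fitted in both directions relative to DMSO.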

[9] = read-out: Thrombomodulin, THBD (gene 7056); experiment: BSK_3C_Thrombomodulin: BioMAP Diversity Plus: 3C Assay for Thrombomodulin Biomarker Activity (AID 2283029); conditions: primary human endothelial cells (HUVEC); actives raise or lower the signal
How it was run: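 ELISA measurement of thrombomodulin on HUVEC surface 24 h after chemical dosing; activity fitted in both directions relative to DMSO vehicle.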

[10] = read-out: Urokinase-type plasminogen activator receptor (uPAR), PLAUR (gene 5329); experiment: BSK_4H_uPAR: BioMAP Diversity Plus: 4H Assay for Urokinase-type plasminogen activator receptor (uPAR) Biomarker Activity (AID 2283030); conditions: primary human endothelial cells (HUVEC); actives raise or lower the signal
How it was run: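 Chemicals are dosed onto human vascular endothelial primary cells (umbilical vein). After 24 h, uPAR is read by ELISA. Gain or loss of signal is fitted relative to DMSO.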

[11] = read-out: Vascular endothelial growth factor receptor 2 (Homo sapiens) (UniProt P35968); experiment: BSK_4H_VEGFRII: BioMAP Diversity Plus: 4H Assay for Vascular endothelial growth factor receptor 2 (VEGFR2) Biomarker Activity (AID 2283031); conditions: primary human endothelial cells (HUVEC); actives raise or lower the signal;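 on AC50: cell-surface VEGFR2 protein level quantified by ELISA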
How it was run: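 VEGFRII levels on human vascular endothelial primary cells were determined by ELISA at 24 hours post-dosing, with gain- or loss-of-signal fitted against DMSO controls.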

[12] = read-out: Human Leukocyte Antigen - DR isotype (HLADR), HLA-DRA (gene 3122); experiment: BSK_BE3C_HLADR: BioMAP Diversity Plus: BE3C Assay for Human Leukocyte Antigen - DR isotype (HLADR) Biomarker Activity (AID 2283032); conditions: primary human bronchial epithelial cells; actives raise or lower the signal
How it was run: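 Cell-surface HLA-DR ELISA readout at 24 h after dosing in the BE3C primary human lung bronchial epithelial system; gain or loss of signal against DMSO, with parallel sulforhodamine B staining of total protein for overt cytotoxicity.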

[13] = read-out: Vascular cell adhesion molecule 1 (VCAM1), VCAM1 (gene 7412); experiment: BSK_4H_VCAM1: BioMAP Diversity Plus: 4H Assay for Vascular cell adhesion molecule 1 (VCAM1) Biomarker Activity (AID 2283033); conditions: primary human endothelial cells (HUVEC); actives raise or lower the signal
How it was run: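 VCAM-1 ELISA read 24 h after chemical dosing of HUVEC in the BioMAP 4H system, with gain or loss of signal fitted relative to DMSO. Parallel SRB staining (560 nm) checked overt cytotoxicity.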

[14] = read-out: Interferon-gamma inducible Protein 10 (IP10), CXCL10 (gene 3627); experiment: BSK_BE3C_IP10: BioMAP Diversity Plus: BE3C Assay for Interferon-gamma inducible Protein 10 (IP10) Biomarker Activity (AID 2283034); conditions: primary human bronchial epithelial cells; actives raise or lower the signal
How it was run: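 IP-10 quantified by ELISA in human primary bronchial epithelial cell cultures at 24 hours post-dosing. Gain or loss of signal fitted relative to DMSO; parallel SRB staining assessed overt cytotoxicity.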

[15] = read-out: Monokine induced gamma interferon (MIG), CXCL9 (gene 4283); experiment: BSK_BE3C_MIG: BioMAP Diversity Plus: BE3C Assay for Monokine induced gamma interferon (MIG) Biomarker Activity (AID 2283035); conditions: primary human bronchial epithelial cells; actives raise or lower the signal
How it was run: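 ELISA quantified MIG after 24 h exposure of primary bronchial epithelial cultures, analysed in both directions relative to DMSO. Cytotoxicity tracked in parallel cultures by sulforhodamine B staining.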

[16] = read-out: Transforming growth factor beta 1 (TGFb1), TGFB1 (gene 7040); experiment: BSK_BE3C_TGFb1: BioMAP Diversity Plus: BE3C Assay for Transforming growth factor beta 1 (TGFb1) Biomarker Activity (AID 2283036); conditions: primary human bronchial epithelial cells; actives raise or lower the signal
How it was run: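 ELISA readout of TGF-b1 from human lung bronchial epithelial primary cells, taken 24 h post-treatment. Gain or loss of signal fitted relative to DMSO baseline, with parallel SRB staining for overt cytotoxicity.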

[17] = read-out: Plasminogen activator inhibitor-1 (PAI1), SERPINE1 (gene 5054); experiment: BSK_BE3C_PAI1: BioMAP Diversity Plus: BE3C Assay for Plasminogen activator inhibitor-1 (PAI1) Biomarker Activity (AID 2283037); conditions: primary human bronchial epithelial cells; actives raise or lower the signal
How it was run: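 PAI-1 was measured by ELISA in human primary bronchial epithelial cultures 24 h after chemical dosing, with cytotoxicity checked by SRB total-protein staining in parallel cultures. Activity was fitted in both directions relative to DMSO.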

[18] = read-out: urokinase plasminogen activator (uPA), PLAU (gene 5328); experiment: BSK_BE3C_uPA: BioMAP Diversity Plus: BE3C Assay for urokinase plasminogen activator (uPA) Biomarker Activity (AID 2283038); conditions: primary human bronchial epithelial cells; actives raise or lower the signal
How it was run: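 Measured by ELISA: uPA from human primary bronchial epithelial cells 24 h after chemical treatment. Values derive from bidirectional curve fitting with DMSO serving as negative control. Total protein by SRB staining in parallel wells flagged overt cytotoxicity.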

[19] = BSK_3C_SRB: Viability Assessment in the BioMAP Diversity Plus: 3C Assay (AID 2283023); conditions: primary human endothelial cells (HUVEC);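 further: fitted both ways against DMSO so a hit may be signal rise or drop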
How it was run: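 Cells were dosed with chemical, cultured 24 h, fixed with 10% TCA, stained with 0.1% SRB and read at 560 nm. Human umbilical vein endothelium was used; DMSO served as negative control and baseline.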

[20] = BSK_BE3C_SRB: Viability Assessment in the BioMAP Diversity Plus: BE3C Assay (AID 2283028); conditions: primary human bronchial epithelial cells
How it was run: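 Overt cytotoxicity was assessed as total protein in confluent human primary bronchial epithelial cultures 24 h after chemical addition, using 0.1% sulforhodamine B staining read at 560 nm.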

Measured: AC50

CCCCC(CC)COP(=O)(Oc1ccccc1)Oc1ccccc1 (stereo unspecified)
inactive: [3] | [4] | [15] | [16] | [17] | [18]
active: [1] 9.37 µM | [2] 6.65 µM | [5] 1.91 µM | [6] 10.1 µM | [7] 12.3 µM | [8] 20 µM | [9] 3.97 µM | [10] 20 µM | [11] 10.4 µM | [12] 20 µM | [13] 20 µM | [14] 20 µM

Nc1ccc([N+](=O)[O-])cc1Cl
not listed: [7] | [9]
inactive: all other assays above

CCNc1nc(Cl)nc(NC(C)(C)C)n1
not listed: [9] | [19]
inactive: all other assays above

O=P1(N(CCCl)CCCl)NCCCO1 (stereo unspecified)
not listed: [5] | [20]
inactive: all other assays above

CSC(C)(C)C=NO
not listed: [5] | [9]
inactive: all other assays above

CCCCN(CCCC)SN(C)C(=O)Oc1cccc2c1OC(C)(C)C2
active: [1] 29.8 µM | [2] 36.4 µM | [19] 29.5 µM | [6] 37.5 µM | [7] 20.2 µM | [8] 27.2 µM | [10] 37.1 µM | [11] 31 µM | [13] 30.4 µM
inactive: [3] | [12] | [14] | [15] | [16] | [17] | [18]

CC(C)(C)c1ccccc1OP(=O)(Oc1ccccc1)Oc1ccccc1
active: [1] 20 µM | [2] 20 µM | [6] 20 µM | [7] 20 µM | [8] 11.1 µM | [9] 20 µM | [10] 34.4 µM | [12] 2.85 µM | [13] 20 µM
inactive: [3] | [4] | [11] | [14] | [15] | [16] | [17] | [18]

OCC(F)(F)OC(F)(F)C(F)(F)OC(F)(F)C(F)(F)OC(F)(F)F
inactive: [4] | [5] | [20] | [11] | [12] | [13] | [14] | [15] | [17] | [18]
active: [1] 31.5 µM and 49.7 µM | [2] 40.7 µM and 42.9 µM | [3] 38.9 µM and 48.5 µM | [8] 47.5 µM and 18.3 µM | [10] 50.3 µM and 44.6 µM | [11] 42.9 µM

CC(C)(C)c1ccc(O)cc1
not listed: [4] | [5] | [7]
inactive: all other assays above

CCOP(=S)(S)OCC
not listed: [4] | [5] | [7]
inactive: all other assays above

Cc1c([N+](=O)[O-])cc2c(c1[N+](=O)[O-])C(C)(C)CC2(C)C
active: [1] 11.9 µM | [2] 2.03 µM | [6] 37.5 µM | [12] 8.05 µM | [14] 20 µM | [16] 13.5 µM | [17] 5 µM
not listed: [5] | [9] | [19]
inactive: all other assays above

CC(C)Nc1ccc(Nc2ccccc2)cc1
active: [1] 4.45 µM | [2] 12.8 µM | [3] 20 µM | [19] 11 µM | [6] 9.94 µM | [7] 7.42 µM | [8] 9.88 µM | [10] 14.4 µM | [11] 8.12 µM | [12] 9.07 µM | [13] 10.1 µM | [14] 6.69 µM | [15] 20 µM | [16] 20 µM | [18] 20 µM
inactive: [5] | [9] | [17]

O=P(Oc1ccccc1)(Oc1ccccc1)Oc1ccccc1
active: [1] 33.1 µM | [2] 29.4 µM | [6] 37.5 µM | [7] 33.2 µM | [8] 28.8 µM | [10] 29.9 µM | [13] 26.8 µM | [14] 26.3 µM | [17] 10.6 µM
inactive: [3] | [4] | [20] | [9] | [11] | [15] | [16] | [18]

CN(C)C(=O)Cl
not listed: [5] | [7] | [9] | [19]
inactive: all other assays above
